D3 ag: activates the human D3 dopamine receptor | P35462 | D3R DiscoveRx beta-arrestin cells, luminescence, 90 min | max activation, % | actives 0.58% (n = 410,000) | AID 652048; in the data active = max activation above about 30%; also: 0% is about no effect
Target sequence (P35462 whole entry, looked up): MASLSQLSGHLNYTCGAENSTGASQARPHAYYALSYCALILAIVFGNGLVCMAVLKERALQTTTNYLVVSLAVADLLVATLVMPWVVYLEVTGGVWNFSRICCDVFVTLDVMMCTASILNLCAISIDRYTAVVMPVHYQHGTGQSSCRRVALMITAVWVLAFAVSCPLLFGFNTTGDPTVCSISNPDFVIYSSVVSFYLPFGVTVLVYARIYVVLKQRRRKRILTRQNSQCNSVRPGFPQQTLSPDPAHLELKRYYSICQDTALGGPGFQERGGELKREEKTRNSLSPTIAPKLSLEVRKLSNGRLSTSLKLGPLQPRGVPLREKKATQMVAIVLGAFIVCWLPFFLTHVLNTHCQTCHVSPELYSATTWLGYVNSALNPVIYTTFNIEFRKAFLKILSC
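Agonist-mode cell screen: cells plated at 1500/well and incubated overnight at 37 °C, then exposed to library compounds for 90 min at 37 °C. Detection reagent was added for 30–60 min at room temperature, and luminescence was read.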
RGS4 inhibitor: human RGS4 inhibition | Transcreener GDP fluorescence polarization, RGS4-accelerated GTP hydrolysis | actives 0.039% (n = 390,000) | Potency, µM (highest dose often 114 µM), inactives show at the highest dose activity change, negative = inhibition, usual class: inhibitors; active = well fitted inhibition curve with a large enough effect; inconclusive = small, poorly fitted or top-dose-only effect; inactive = no such curve, though single readings can be large or run the other way; also: potency is read from the fitted curve at half-maximal effect; % is scaled to controls: 0 for no effect and ±100 for the full control effect; nearly all actives have a fitted effect of over 75% in size
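MLSMR compounds (23 nl, pin-transferred) preincubated 10 min at room temperature with a 500nM (2x) first reagent, then RGS4 at 900nM (2x) plus Transcreener GDP mix added; fluorescence polarization (620/688 nm) read before and after 90 min at 30 °C.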
uPA surface inh: blocks generation of uPA at the cell surface; cell surface uPA generation assay, qHTS; Potency, µM (top dose mostly 38.3 µM), for the others: at the top dose activity change, negative = inhibition, most hits filed as inhibitors; actives 0.31% (n = 330,000); AID 540303; active = well fitted inhibition curve with a large enough effect; inconclusive = small, poorly fitted or top-dose-only effect; inactive = no such curve, though single readings can be large or run the other way; tested in mouse RAW 264.7 cells; also: potency is read from the fitted curve at half-maximal effect; % is scaled to controls: 0 for no effect and ±100 for the full control effect; nearly all actives have a fitted effect of over 55% in size
D3 antag: D3 dopamine receptor (human) antagonism | max response, negative = inhibition, % | D3R cells, DiscoveRx beta-arrestin luminescence, antagonist mode; stronger effect = lower value | actives 2.5% (n = 360,000); in the data active = max response below about -50%; inconclusive = no clear call, values can overlap the other calls; also: % is scaled to controls: 0 for no effect and ±100 for the full control effect
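Cells expressing the human receptor were seeded at 1500 cells/well, incubated overnight at 37 degrees C in 5% CO2, then exposed to library compounds with dopamine controls for 90 minutes at 37 degrees C before luminescent detection.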
An asterisk follows results filed as active; u = inconclusive; x = not tested or not shown; [ ] = another dose, or the depositor's remark. Rows were chosen to be rich in hits. Some 3.1% of all compounds tested hit in one or more screens of this group.

SMILES	D3 ag	RGS4 inhibitor	uPA surface inh	D3 antag
CCCN(C(=O)Cn1ncc2c([nH]c3ccccc32)c1=O)c1ccc(F)cc1	0	24%	x	x
C=C1C(=O)O[C@@H]2[C@H]1[C@@H](OC(=O)/C(C)=C/C)C/C(C)=C\C(=O)/C=C(\C)[C@@H]2O	-35	-52%	u	-52*
COc1ccc([C@H]2N[C@]3(CCCN(Cc4ccco4)C3=O)[C@H]3C(=O)N(Cc4ccccc4)C(=O)[C@@H]23)cc1	5	x	x	7
Cn1nc(C2CC2)cc1NC(=O)C1(C)CCN1C(=O)Cc1ccc(-c2ccccc2)cc1 (configuration not stated)	5	x	x	u
O=C(NCc1ccco1)/C(=C/c1ccc(C(F)(F)F)cc1)c1nc2ccccc2[nH]1	-8	-1%[11.4 µM]	u	-12
Cc1ccccc1NC(=O)CC1NCCNC1=O (configuration not stated)	-4	-2%	x	x
COc1cccc(C(=O)Nc2cccc(-c3ccc(N4CCOCC4)nn3)c2)c1	-13	-3%	10µM*	0
CCN(CC)CCCOC(=O)C(c1ccccc1)c1ccccc1	-53	11%	-17%	-85*
C=CCn1c(SCC(=O)Nc2sccc2C(N)=O)nc2sc(C)c(C)c2c1=O	41*	-31%	-7%	10
Cc1ccc(NS(=O)(=O)c2ccc(C(=O)NC3CCN(Cc4ccccc4)CC3)cc2)cc1	-4	3%	u	-68*
Cc1cc(C)c(CN2CCC(n3nccc3NC(=O)c3ccccc3Cl)CC2)cc1C	-12	28%	-7%	-52*
CNC(=S)N/N=C1\C(=O)c2cccc3cccc1c23	-7	-2%	1%	-55*
Cc1ccc(Cl)cc1NC(=O)CC1Sc2ccccc2NC1=O (configuration not stated)	-7	-1%	x	x
CCCOc1ccc(OCCCCNC(C)CC)cc1 (configuration not stated)	2	5%	1%	-55*
CCCCNC(=O)c1onc(CSc2ccncc2)c1C(=O)NCCCC	59*	23%	16%	-3
CCN(CC)C(=O)C1CCCN(Cc2cccc(F)c2)C1 (configuration not stated)	-6	-11%	x	15
CCSc1nc2sc3c(c2c(=O)[nH]1)CCc1ccccc1-3	2	7%	-7%	-11
O=C(NCCCCc1ccccc1)C1CC(c2ccc(C(F)(F)F)cc2)=NO1 (configuration not stated)	58*	-3%	18%	53
CN(C)CCN1CCN(C(c2ccnc3ccccc23)c2nnnn2-c2ccc3c(c2)OCCO3)CC1 (configuration not stated)	-13	x	x	0
CCN(Cc1ccccc1)c1ccccc1	-9	7%	8%	22
Cc1cccc(-c2c3c(=O)n(C)c(=O)n(C)c3c3cnc4ccccc4n23)c1	-10	-13%	x	x
O=C1NN(c2ccc(F)cc2)C(=O)/C1=C/c1cccs1	-6	-35%	x	-63*
Clc1cccc(/C=N/Nc2nc(Cl)nc3ccccc23)c1	0	-19%	-2%	-60*
CCCCNCCOCCOc1ccc(Cl)cc1Br	-24	5%	8%	-87*
CC1(c2ccc([N+](=O)[O-])cc2)NC(=O)N(CC(=O)Nc2ccc(N3CCCCC3)cc2)C1=O (configuration not stated)	-11	-10%	3%	-51*
SMILES	D3 ag	RGS4 inhibitor	uPA surface inh	D3 antag
COc1ccc(CN2CCC(CNC(=O)NC3CCCCC3)CC2)cc1	2	-7%	-2%	-54*
N#Cc1c2ccc(O)cc2n2ccccc12	43*	-32%	x	66
FC(F)(F)c1cccc(N2CCN(Cc3nnc(-c4ccccc4)o3)CC2)c1	-7	13%	x	x
CC(C)Cn1c(N)c(C(=O)COC(=O)C2CC(=O)N(Cc3ccccc3Cl)C2)c(=O)n(C)c1=O (configuration not stated)	39*	3%	-10%	58
COCCCNC(=O)C[C@H]1C[C@H](C(=O)N2CCOCC2)[C@@]2(C)c3[nH]c4cc(-c5ccco5)ccc4c3CCN2C1=O	35*	u	u	5
Cc1nn(CCCC(=O)Nc2cc(C(F)(F)F)ccc2Cl)c(=O)c2c1sc1ccccc12	-7	-18%	x	x
Cc1ccc(N2C(=O)N3[C@H](c4cccc(C)c4)[C@@H]4C(=O)N(Cc5ccccc5)C(=O)[C@@H]4[C@]3(C)C2=O)cc1	0	-1%	-5%	u
NCc1cc2c3c(c1)CCCN3CCC2	10	-11%	7%	-65*
CC(=O)NC(CC(=O)NC(C)c1ccc(Cl)cc1Cl)c1ccccc1 (configuration not stated)	-19	-6%	1%	-51*

Screening data from PubChem.
